Experimental data published in PubChem BioAssay (NCI).
This is part of a sample that, as a whole, favours compounds with a hit. Of some 83,000 tested, about 20% had one in any assay.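 In brief: 96-well plates, 48 h treatment, single concentration, percent growth endpoint.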 Values without a mark were called inactive. Active and inactive are the calls of the source. Rule for the calls: active = growth percent below 10; inactive = the rest.

Assays:
Assay in all cases: NCI-60 one-dose screen, 48 h (100 = growth as untreated, 0 = no growth, -100 = all killed)
Conditions in all cases: 10 µM unless noted
SK-MEL-2 melanoma = system: SK-MEL-2 melanoma
EKVX NSCLC = system: EKVX NSCLC
UO-31 renal = system: UO-31 renal
TK-10 renal = system: TK-10 renal
ACHN renal = system: ACHN renal
CAKI-1 renal = system: CAKI-1 renal
A498 renal = system: A498 renal
CCRF-CEM leukemia = system: CCRF-CEM leukemia
MOLT-4 leukemia = system: MOLT-4 leukemia
SR leukemia = system: SR leukemia
RPMI-8226 leukemia = system: RPMI-8226 leukemia
OVCAR-8 ovarian = system: OVCAR-8 ovarian
OVCAR-5 ovarian = system: OVCAR-5 ovarian
OVCAR-4 ovarian = system: OVCAR-4 ovarian
SK-OV-3 ovarian = system: SK-OV-3 ovarian
IGROV1 ovarian = system: IGROV1 ovarian
OVCAR-3 ovarian = system: OVCAR-3 ovarian
HS 578T breast = system: HS 578T breast
NCI/ADR-RES ovarian = system: NCI/ADR-RES ovarian

Row | SMILES | growth (SK-MEL-2 melanoma) | growth (EKVX NSCLC) | growth (UO-31 renal) | growth (TK-10 renal) | growth (ACHN renal) | growth (CAKI-1 renal) | growth (A498 renal) | growth (CCRF-CEM leukemia) | growth (MOLT-4 leukemia) | growth (SR leukemia) | growth (RPMI-8226 leukemia) | growth (OVCAR-8 ovarian) | growth (OVCAR-5 ovarian) | growth (OVCAR-4 ovarian) | growth (SK-OV-3 ovarian) | growth (IGROV1 ovarian) | growth (OVCAR-3 ovarian) | growth (HS 578T breast) | growth (NCI/ADR-RES ovarian)
1 | Nc1n[nH]c2cccc(C#Cc3cccc(C(=O)Nc4ccc(Cl)c(C(F)(F)F)c4)c3)c12 | 39.2% | 74.2% | 29.6% | 91.5% | 59.1% | 94.5% | 35.6% | 35.8% | 31.2% | 56% | 53.1% | 65.8% | 43.4% | 56.2% | 106% | 35.8% | 81.6% | 53.3% | 62.2%
2 | CCN(CC)CCCNc1cc(OC)cc2cccnc12 | 109% | 107% | 91.6% | 109% | 110% | 103% |  | 114% | 104% | 100% | 97.4% | 101% | 117% | 51.4% | 112% | 106% | 79.2% | 109% | 108%
3 | Oc1cccc(-c2nc(-c3n[nH]c(=S)n3-c3ccccc3)cc3c2[nH]c2ccccc23)c1 | -9.51% (active) | 50.3% | 49.6% | 47.9% | 53% |  | -14.8% (active) | 21.3% | 26.2% | 19.2% | 17.8% | 24.7% | 73.1% | 56.8% | 37.3% | 24% | 3.83% (active) | 35.1% | 91.6%
4 | COC(=O)c1cc(-c2cc(OC)c(OC)c(OC)c2)[nH]c1N/N=C/c1c(Cl)cccc1Cl | -21.2% (active) | 64.4% | 40.9% | -47.6% (active) | 10.1% | 7.04% (active) | -63.6% (active) | 35.6% | 33.2% | -17.6% (active) | 18.4% | 5.44% (active) | 22.7% | 5.08% (active) | 28.3% | -54.8% (active) | 9.29% (active) | -5.55% (active) | 6.82% (active)
5 | NCCNc1ccc([N+](=O)[O-])cc1 | 97.2% | 137% | 87.1% | 96.2% | 108% | 113% | 106% | 94.5% | 96.2% | 100% | 93% | 113% | 115% | 112% | 109% | 111% | 134% | 106% | 116%
6 | O=C(NS(=O)(=O)c1ccccc1)n1cc(-c2ccncc2)c(-c2cc(O)cc(Cl)c2)n1 | 95.5% | 107% | 91.9% | 127% | 84.5% | 94.2% | 103% | 87.4% | 79.3% | 42.6% | 85.2% |  | 115% | 92.2% | 107% | 99.4% | 108% | 104% | 97.3%
7 | C/C(=C(\c1ccc(OCCCN(C)C)cc1)c1ccc(OC(=O)Cc2ccccc2)cc1)c1ccc(Cl)cc1 | 92.7% | 70.4% | 62% | 87.8% | 94.3% | 83.7% | 103% | 66.4% | 48.7% | -34.9% (active) | 27.1% | 89.2% | 89.3% | 69.8% | 73.3% | 88.4% | 70.4% | 66.4% | 85.1%
8 | N#Cc1c(-c2ccc(F)cc2)cc(-c2cccc(Cl)c2)[nH]c1=O | 78.6% | 66.9% | 54.3% | 54.3% | 49.4% | 52.1% | 80.4% | 71.9% | 88.3% | 113% | 42.1% | 53.4% | 112% | 28% | 79.3% | 62.8% | 7.21% (active) | 46% | 71.2%
9 | CC(C)(C)c1ccc(C(=O)Nc2sc3c(c2C#N)CCC(=O)C3)cc1 | 12.8% | 19.1% | -99% (active) | 24.3% | -84% (active) | -74.4% (active) | 89.8% | 8.53% (active) | 10.6% | 4.39% (active) | -8.65% (active) | 16.6% | 21% | -73.8% (active) | 57.4% | 25.8% | -29.6% (active) | 30.5% | 9.31% (active)
10 | COc1cc2ncnc(Nc3ccc(S(=O)(=O)Nc4cc(C)on4)cc3)c2cc1OCCCN1CCOCC1 | 101% | 93.4% | 88.1% | 95.3% | 106% | 98% | 104% | 104% | 101% | 103% | 106% | 98.2% | 106% | 94.8% | 95% | 108% | 113% | 103% | 106%
11 | COc1ccc(C2=NN3C(C2)c2cc(Br)ccc2OC3c2ccncc2)cc1 (stereo not given) | 97.5% | 83.6% | 44.6% | 98.6% | 80.7% | 45.2% |  | 70% | 68.5% | 64.2% | 77.8% | 82.6% | 88.4% | 78.9% | 70.6% | 48.9% | 80.1% | 89.4% | 82%
12 | Cc1ccc(Nc2nc(N)nc(N)c2N=O)cc1Cl | 85.8% | 81.5% | 56.5% | 96.2% | 72.2% | 82.2% |  | 89.8% | 68.7% | 72.5% | 78.3% | 95.8% | 93.9% | 76.9% | 96.6% | 37.7% | 68.3% | 75.2% | 79.3%
13 | COc1cc(CNC(=O)CCCC/C=C/C(C)C)ccc1OCc1cn(-c2ccc(C(F)(F)F)cc2)nn1 | 95.1% | 88.3% | 70.5% | 92.8% | 90.2% | 80.4% | 85.8% | 68.8% |  | 70.4% | 53.4% | 41.1% | 96.6% | 98.6% | 91.3% | 58.7% | 107% | 80.4% | 48.2%
14 | CCOC(=O)c1ccc2c(c1)[n+](=O)c(C(C)=O)c(C(F)(F)F)n2[O-] | 12.1% | 29.1% | 27.4% | 40.9% |  | 40% | 12.5% | -18.1% (active) | -56.4% (active) | -59.2% (active) | 8.56% (active) | -42.6% (active) | -1.19% (active) | -5.96% (active) | 24.8% | -81.1% (active) | -84.7% (active) | -23.9% (active) | 6.85% (active)
15 | CC(=O)Cc1nsc(NC(=O)c2cc(-c3cc(Cl)ccc3Cl)oc2C)n1 | 101% | 98.4% | 107% | 151% | 106% | 98.9% | 105% | 108% | 101% | 98.5% | 100% | 102% | 111% | 113% | 104% | 109% | 110% |  | 108%
16 | O=C(Nc1ccc2c(c1)-c1ccccc1C2)C1CC(=O)N(c2ccc3c(c2)OCO3)C1 (stereo not given) | 89.2% [50 µM] | 78.1% [50 µM] | 97.7% [50 µM] | 60.6% [50 µM] | 64.5% [50 µM] |  | 26.1% [50 µM] | 100% [50 µM] | 99.7% [50 µM] | 77.2% [50 µM] | 81.8% [50 µM] | 28.5% [50 µM] | 83.5% [50 µM] | 2.45% [50 µM] (active) | 76.1% [50 µM] | 80.5% [50 µM] | 31.3% [50 µM] | 31.7% [50 µM] | 58.9% [50 µM]
